Source: PubChem BioAssay (several laboratories)
PLK1 inh: inhibitors of human PLK1 kinase; P53350; recombinant PLK1 kinase, TR-FRET peptide phosphorylation; inhibition, % at 10 µM; 97,000 compounds, 0.53% hits;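 active = inhibition of 50% or more in the single-concentration screen; inactive = inhibition below 50%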;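 note: 0% = DMSO max control and 100% = H-89 dihydrochloride min control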
Target sequence (P53350 whole entry, looked up): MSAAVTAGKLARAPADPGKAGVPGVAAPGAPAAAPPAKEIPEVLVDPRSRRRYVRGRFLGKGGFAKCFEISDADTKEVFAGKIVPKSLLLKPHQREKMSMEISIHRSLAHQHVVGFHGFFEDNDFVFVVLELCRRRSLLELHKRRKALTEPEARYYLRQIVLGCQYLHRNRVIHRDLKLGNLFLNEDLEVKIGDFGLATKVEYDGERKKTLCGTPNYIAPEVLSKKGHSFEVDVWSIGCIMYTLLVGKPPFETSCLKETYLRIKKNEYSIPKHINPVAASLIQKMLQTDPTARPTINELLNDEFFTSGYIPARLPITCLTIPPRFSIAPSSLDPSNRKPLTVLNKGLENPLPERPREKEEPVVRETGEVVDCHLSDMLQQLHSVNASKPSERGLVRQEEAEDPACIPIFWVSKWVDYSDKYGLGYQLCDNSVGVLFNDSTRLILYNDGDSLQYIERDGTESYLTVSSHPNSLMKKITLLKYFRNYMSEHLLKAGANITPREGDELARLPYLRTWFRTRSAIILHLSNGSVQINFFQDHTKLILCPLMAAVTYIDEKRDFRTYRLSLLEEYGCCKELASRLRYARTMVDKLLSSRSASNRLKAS
Smad3 FoxH1 inh: Smad3 (human) transcription factor binding inhibition; P84022; TR-FRET Smad3/Dy647-FoxH1 peptide binding, europium anti-His; inhibition, % at 25 µM; 88,000 compounds, 0.29% hits; AID 630;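 active = compounds that reduce the energy-transfer binding signal between the protein and its labelled peptide by more than half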;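 note: 0% = Smad3 plus labelled peptide maximal FRET and 100% = peptide-only background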
EphB4 antag: antagonists of human EphB4-ephrin-B2 interaction; P54760; EphB4 LBD / TNYL-RAW-Alexa532 peptide, fluorescence polarization; inhibition, % at 7 µM; 97,000 compounds, 0.15% hits; AID 720;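 active = inhibition above the screen-wide mean inhibition plus 3 SD, cut at about 15% in these data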;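 note: 0% = DMSO wells and 100% = excess unlabeled TNYL-RAW peptide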
Plk1 PBD FP: blocks phosphopeptide binding to human Plk1 polo box domain | Plk1 PBD phosphopeptide binding, fluorescence polarization | inhibition, %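 (tested at about 20 µM)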 | 97,000 compounds, 0.13% hits; in the data active = inhibition above about 34%, passing the limit was not always enough
FAK blocker: FAK (human) kinase inhibition; Q05397; biochemical FAK kinase activity assay; inhibition, %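 (tested at 7 µM)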; 97,000 compounds, 0.84% hits; AID 727;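 note: 0% = DMSO and 100% = reference compound high control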
FAK inh confirm: confirmation of human focal adhesion kinase (FAK) inhibitors. shares compounds with FAK blocker. FAK kinase biochemical inhibition assay. inhibition, % at 7 µM. 750 compounds, 28% hits
Numbers without * were called inactive; . = no result shown. Hits are enriched below; roughly 1.6% of the tested compounds scored in any of these assays. Cut-off read from the data, not from the text of the source, unless noted: active = inhibition above about 19%; inactive = the rest.

SMILES | PLK1 inh | Smad3 FoxH1 inh | EphB4 antag | Plk1 PBD FP | FAK blocker | FAK inh confirm
O=C(O)c1c[nH]c2c(C(F)(F)F)cccc2c1=O | -38 | 13 | -1 | -8 | -1 | .
COc1cc(OC)nc(Oc2ccccc2C(=O)Oc2cccc(C)c2)n1 | -12 | . | -8 | 5 | -3 | .
COc1ccc(-c2cc([C@H](O)[C@@H]3CCCCN3)c3ccccc3n2)cc1 | . | 12 | . | . | . | .
COc1ccc(C2C(C#N)=C(C)NC3=C2C(=O)c2ccccc23)cc1 (stereo not drawn) | -3 | 12 | -4 | -11 | 2 | .
CCOC(=O)C=C1CCN(c2ncc(C(F)(F)F)cc2Cl)CC1 | -6 | . | -3 | 2 | 0 | .
N#CCSc1nnc(COc2cccc3ccccc23)n1-c1ccccc1 | -7 | -7 | 1 | -6 | 7 | .
O=C(O)c1ccc(C(=O)Nc2cccc3ccccc23)c(C(=O)O)c1 | . | 17 | . | . | . | .
CCOC(=O)c1ccc(NC2=CC(=O)C(=O)c3ccccc32)cc1 | -9 | 78* | -4 | 23 | 36* | 35*
CC(C)C(C(=O)O)N1C(=O)/C(=C/C=C/c2ccco2)SC1=S (stereo not drawn) | -25 | . | 4 | -8 | 88* | 17
[O-]/N=C1/C(=[OH+])Nc2ccccc21.[O-]Nc1c([O+]=[Cu])[nH]c2ccccc12 | . | 10 | . | . | . | .
Cc1nnc(NC(=O)CSc2nc3c(c(=O)n2C)SC(C)C3)s1 (stereo not drawn) | -6 | 2 | -8 | 13 | 0 | .
O=C(CSc1n[nH]c(-c2ccncc2)n1)c1ccccc1 | 16 | -8 | 6 | -3 | 10 | .
O=C(Oc1ccccc1)c1c(Cl)cccc1P(=O)(O)O | -8 | -8 | 2 | 24 | 76* | 58*
Cc1ccsc1C=Nc1ccc(O)cc1 | -6 | 21 | 7 | 12 | 50* | 1
Cc1cccc(OCC(=O)Nc2ccc(N3CCN(C(=O)c4ccco4)CC3)cc2)c1 | -12 | . | -3 | -15 | 6 | .
O=C1Cc2ccccc2C(=O)N1CCc1ccccc1 | -22 | . | -2 | -27 | 40* | 37*
COc1cc2cc(CN(Cc3nnnn3Cc3ccccc3)CC3CCCO3)c(=O)[nH]c2cc1OC (stereo not drawn) | -11 | -1 | -10 | -11 | 3 | .
Oc1cccc(Nc2ncnc3ccccc23)c1 | -1 | -2 | 4 | 7 | 23* | 7
NC(N)=N[C@@H]1C(O)[C@H](N=C(N)N)[C@@H](O)C(O)[C@H]1O (stereo partly drawn) | . | 7 | . | . | . | .
C=CCn1c(SCC(=O)N2CCCC2)nc2scc(-c3cccs3)c2c1=O | 11 | . | -6 | -7 | 40* | 31*
O=c1[nH]cnc2scc(-c3ccc(F)cc3)c12 | 49 | -6 | -2 | 12 | 1 | .
O=C(Oc1ccc2c(c1)OCO2)c1cc2c(s1)CCC2 | -20 | 0 | -4 | 26 | 24* | 3
CC(C)c1cc(C(N)=O)c(NC(=O)C2CCC2)s1 | -5 | 9 | 8 | 0 | 24* | 11
COc1ccccc1CNC(=O)COC(=O)c1cc(-c2ccco2)nc2ccccc12 | -17 | . | 8 | -29 | 45* | 24*
COc1ccc2nc3oc(C(=O)NCc4cccs4)cc3cc2c1 | -21 | . | 8 | 49 | 32* | 10
SMILES | PLK1 inh | Smad3 FoxH1 inh | EphB4 antag | Plk1 PBD FP | FAK blocker | FAK inh confirm
c1ccc(-c2nccc(-c3ccc(-n4cnc5ccccc54)cc3)n2)cc1 | -4 | 0 | -3 | -13 | 86* | 81*
Cc1ccc(-c2nc(CSCC(=O)N3CCN(c4ccccn4)CC3)c(C)o2)cc1 | -14 | 6 | 2 | -23 | -1 | .
CCN1CCN(c2cc(C)c3cc(NC(=O)c4cncc(Br)c4)ccc3n2)CC1 | -8 | 2 | 2 | -10 | 26* | 12
CCOc1ccc(S(=O)(=O)N(CC(=O)N/N=C/c2ccc(-c3ccc([N+](=O)[O-])cc3)o2)c2ccccc2)cc1 | -25 | . | 1 | 1 | 45* | 21*
CN1CCc2ccccc2[C@H]1Cc1ccccc1NC(=O)c1sc2ccccc2c1Cl | . | 32 | . | . | . | .
O=C(O)c1ccc([N+](=O)[O-])c(P(=O)(O)O)c1 | . | -2 | . | . | . | .
O=C(N/N=C/c1cccc(F)c1)c1cc(-c2ccco2)nc2ccccc12 | -5 | . | -7 | 18 | 68* | 36*
c1coc(CNc2ncnc3nc[nH]c23)c1 | . | 4 | . | . | . | .
CC(C)(C)c1nc(SCC(=O)NCc2ccco2)c2ccccc2n1 | -15 | . | -4 | -6 | 38* | 17
COc1ccc(Cc2nc3ccc(S(=O)(=O)N4CCOCC4)cc3[nH]2)cc1OC | -7 | -21 | 2 | -13 | 3 | .
Cc1oc(-c2cccs2)nc1CS(=O)CC(=O)NCCCOC(C)C (stereo not drawn) | -1 | 0 | 1 | -1 | -10 | .
COc1ccc(NC(=O)CN2CCC(C(N)=O)(N3CCCCC3)CC2)cc1 | -2 | 4 | 2 | -9 | -1 | .
COC(=O)c1c(C)oc2ccc(NS(=O)(=O)c3cccs3)cc12 | -9 | 9 | 1 | 8 | 24* | 12
CCSC[C@@H](N)C(=O)O | . | -1 | . | . | . | .
O=C1c2ccccc2C(=O)C1c1ccnc2ccccc12 | -7 | 33 | 4 | -11 | 51* | 34*
C=CCOc1ccc(/C=C/C(C)=N\O)cc1 | -11 | 1 | 2 | -5 | 20* | 5
NC(N)=N/N=C(\c1ccccc1)c1ccc(O)cc1O | . | -3 | . | . | . | .
Nc1ccc(N2CCCCCC2)cc1 | 18 | 8 | 3 | -23 | 28* | 12
CCOC(=O)c1c(C)[nH]c(O)c1C=Nc1ccccc1 | -3 | . | -3 | 30 | 34* | 16
Nc1nnc2c(n1)CCCC2 | -6 | 4 | -7 | 1 | 21* | 2
COC(=O)CCC(=O)c1oc2ccc(Br)cc2c1N | -12 | -3 | -6 | 26 | 1 | .
COc1ccc2c(c1)CN([C@H](C)[C@@H]1CC[C@@H]3[C@H]4CC[C@H]5C[C@@H](O)CC[C@]5(C)[C@@H]4CC[C@]31C)CO2 | . | 31 | . | . | . | .
Brc1ccc2ncnc(Nc3ccc(N4CCOCC4)cc3)c2c1 | 4 | 29 | 1 | 2 | 20* | 18
CC[C@H]1CC[C@H]2[C@H]3CC=C4C[C@H](OC(C)=O)[C@@H](N)C[C@@]4(C)[C@@H]3CC[C@]12C | . | -4 | . | . | . | .
CC(=O)c1ccc(NC(=O)c2cnn3ccccc23)cc1 | -12 | 1 | 0 | 14 | 5 | .
SMILES | PLK1 inh | Smad3 FoxH1 inh | EphB4 antag | Plk1 PBD FP | FAK blocker | FAK inh confirm
CC(C(=O)NC1CCCC1)N(C(=O)c1snc(C(N)=O)c1N)c1ccc2c(c1)OCCO2 (stereo not drawn) | -8 | -1 | 3 | 4 | 21* | 4
Cc1ccc(C(=O)N/N=C/c2ccc([N+](=O)[O-])s2)cc1 | -36 | 9 | 3 | 17 | 50* | 11
Cc1cccc(Nc2cc(Cl)nc(SCC(=O)O)n2)c1C | . | 8 | . | . | . | .
O=C(COc1ccccc1)Nc1nnc(-c2ccccc2)o1 | -7 | -11 | 2 | -10 | 4 | .
CCn1c(SCC(=O)c2ccccc2)nnc1-c1cccs1 | -6 | 22 | -5 | 10 | 1 | .
CCc1ccc(OCC(=O)Nc2ccc(-c3nc4ccccc4o3)c(O)c2)cc1 | -10 | -24 | -6 | -40 | 30* | 21*
